Results filed as inconclusive are left out. Entries that show only a call come without a potency. Activity calls are given as the source filed them. Calls come from the whole dose curve; as a rule, active = well fitted cell-killing curve with a large enough effect; inconclusive = small, poorly fitted or top-dose-only effect, or effect the other way; inactive = no such curve, though single readings can be large or run the other way.
Assay: qHTS of pediatric cancer cell lines to identify multiple opportunities for drug repurposing: Confirmatory screen for Rh30 cells (AID 1347126); note: nearly all actives have a fitted effect of over 55% in size
Conditions: Rh30 rhabdomyosarcoma cell viability; series mostly up to 45.9 µM
Procedure, shortened: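 Cells (500-1,000/well) in growth media were settled 5 h at 37 degrees C, then given compounds for 48 h. Viability was read as CellTiter-Glo luminescence. Primary runs used MIPE at 11 points (0.78 nM-46 µM) and NPC at 8 points (0.59 nM-46 µM); follow-ups used 11 points.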
Potency is the fitted concentration of half-maximal effect.

SMILES	Potency
CN(C)c1ccc2nc3ccc(=[N+](C)C)cc-3sc2c1	1.17 µM (active)
CS(=O)(=O)OCCCCOS(C)(=O)=O	inactive
Cc1ccc(NC(=O)c2ccc(CN3CCN(C)CC3)cc2)cc1Nc1nccc(-c2cccnc2)n1	inactive
Nc1ccn([C@@H]2O[C@H](CO)[C@@H](O)C2O)c(=O)n1 (stereo not given in full)	inactive
CC1(C)C(=O)N(CCN2CCC(C(=O)c3ccc(F)cc3)CC2)c2ccccc21	inactive
Clc1ccc(C(Cn2ccnc2)OCc2ccsc2Cl)c(Cl)c1 (stereo not given)	inactive
CC(=O)O[C@H]1C(=O)[C@@]2(C)C([C@H](OC(=O)c3ccccc3)[C@]3(O)C[C@H](OC(=O)[C@H](O)[C@@H](NC(=O)c4ccccc4)c4ccccc4)C(C)=C1C3(C)C)[C@]1(OC(C)=O)CO[C@@H]1C[C@@H]2O (stereo not given in full)	inactive
CCCCc1ccc2nc(NC(=O)OC)[nH]c2c1	9.27 µM (active)
Oc1ccc(-c2nc(-c3ccc(F)cc3)c(-c3ccncc3)[nH]2)cc1	14.7 µM (active)
Cc1nc(Nc2ncc(C(=O)Nc3c(C)cccc3Cl)s2)cc(N2CCN(CCO)CC2)n1	0.414 µM (active)
Nc1ncn([C@H]2C[C@H](O)[C@@H](CO)O2)c(=O)n1	inactive
CCN(CC)C(=S)SSC(=S)N(CC)CC	inactive
O=C1c2c(O)cc(O)cc2OC(c2ccc(O)c(O)c2)C1O (stereo not given)	inactive
CCN(CC)CCOc1ccc(Nc2ncc3cc(-c4c(Cl)cccc4Cl)c(=O)n(C)c3n2)cc1	7.37 µM (active)
Cc1cc(C2CCCCC2)n(O)c(=O)c1	8.27 µM (active)
